Sampled rows, rich in hits. Any-hit rate of the full collection: about 3.2%.
PNC assembly inh = High Content Assay for Compounds that inhibit the Assembly of the Perinucleolar Compartment. AID 2417, 2010. PC3M PTB-GFP, PNC prevalence imaging, 16 h; hits give low values. activity change (PNC), negative = inhibition, % at 10 µM. 140,000 compounds, 3.1% hits;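 active means readout at or below -70, meaning at least 70% loss of cells showing the perinucleolar compartment, a nuclear body marking cancer cells; inconclusive means readout between -30 and a set limit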;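 further: plate controls were DMSO wells for no effect and camptothecin positive control wells for full effect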
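PC3M cells stably expressing PTB-GFP, 750–1000 cells/well, treated 16 h at 37 °C with compound (23 nl of library stock), in duplicate. After paraformaldehyde fixation and Hoechst stain, imaged at 20x; PNC prevalence scored by image analysis.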
15-hLO-2 inh = qHTS Assay for Inhibitors of 15-hLO-2 (15-human lipoxygenase 2). Polyunsaturated fatty acid lipoxygenase ALOX15B (Homo sapiens), O15296. purified 15hLO-2, xylenol orange hydroperoxide absorbance. Potency, µM (highest dose often 57.1 µM), without a hit: at the highest dose activity change, negative = inhibition, actives largely listed as inhibitors. 110,000 compounds, 0.56% hits. AID 881, 2007; further: potency means the concentration at half of the fitted maximal effect; nearly all actives have a fitted effect of over 60% in size
Target sequence (O15296 whole entry, looked up): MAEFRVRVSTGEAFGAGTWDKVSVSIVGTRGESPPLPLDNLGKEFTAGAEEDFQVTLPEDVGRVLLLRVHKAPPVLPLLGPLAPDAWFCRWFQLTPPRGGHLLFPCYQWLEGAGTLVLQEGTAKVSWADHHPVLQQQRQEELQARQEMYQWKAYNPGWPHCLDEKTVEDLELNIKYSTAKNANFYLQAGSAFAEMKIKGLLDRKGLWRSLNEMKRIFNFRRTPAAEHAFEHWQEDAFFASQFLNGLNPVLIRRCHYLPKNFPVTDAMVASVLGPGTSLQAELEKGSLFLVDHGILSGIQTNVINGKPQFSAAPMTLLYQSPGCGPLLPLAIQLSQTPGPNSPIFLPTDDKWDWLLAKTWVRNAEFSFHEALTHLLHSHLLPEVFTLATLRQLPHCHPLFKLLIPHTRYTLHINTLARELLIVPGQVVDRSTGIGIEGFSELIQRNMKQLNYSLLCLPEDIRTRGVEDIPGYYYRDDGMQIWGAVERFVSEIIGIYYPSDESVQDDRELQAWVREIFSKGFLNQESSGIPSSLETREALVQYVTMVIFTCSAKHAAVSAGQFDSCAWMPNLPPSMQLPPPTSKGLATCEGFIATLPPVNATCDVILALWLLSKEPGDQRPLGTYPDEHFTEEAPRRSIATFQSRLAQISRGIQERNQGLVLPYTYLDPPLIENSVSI
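Read-out: hydroperoxide product oxidises ferrous iron, measured as xylenol orange complex via the 573-to-405 nm absorbance ratio after 30 min. Reaction: 50 nM enzyme, 15 min compound preincubation, 45 uM arachidonic acid, 90 min RT, Hepes pH 7.5 with Triton X-100.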
ALOX12 inhib = qHTS Assay for Inhibitors of 12-hLO (12-human lipoxygenase) | 150,000 compounds, 0.12% hits | purified 12-hLO, xylenol orange hydroperoxide absorbance | Polyunsaturated fatty acid lipoxygenase ALOX12 (Homo sapiens), P18054 | Potency, µM (titrated, usually from 57.1 µM), for inactives: at the top dose activity change, negative = inhibition, actives largely listed as inhibitors; further: potency means the concentration at half of the fitted maximal effect; nearly all actives have a fitted effect of over 55% in size
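Purified human 12hLO (150 nM), preincubated 15 min with compound, then 40 uM arachidonic acid for 30 min, room temperature, Hepes pH 7.0 with 0.01% Triton X-100. Hydroperoxide detected by ferrous iron/xylenol orange; 573/405 nm absorbance ratio gives reaction progress.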
Starred values were filed as active, the others as inactive; ? = inconclusive; / = not tested or not shown; [ ] = dose if it differs, or a comment. Unless noted, the call rests on the fitted dose curve; in most records, active means well fitted curve in the direction sought with a large enough effect; inconclusive means small, poorly fitted or top-dose-only effect, or another doubt; inactive means no such curve, though single readings can be large; an effect the other way counts as inactive or inconclusive. Unless noted, on the % scale 0 is the no-effect control and ±100 the full control effect.

SMILES	PNC assembly inh	15-hLO-2 inh	ALOX12 inhib
CC(C)c1ccc(O)c(O)c(=O)c1 (tested in a mixture with another compound)	/	3.98µM*	?
CCN(CC)CCNS(=O)(=O)c1ccc(Cl)cc1	?	9.4%	-8.2%
O=C(Cc1ccc(Cl)cc1)Nc1ccccc1CO	-86.9*	2.5%	-6.9%
CCCCNS(=O)(=O)c1ccc2nc(SCC(=O)Nc3ccccc3Cl)[nH]c2c1	-6.0	/	-1.2%
COc1ccc(/C=C/C(=O)Nc2nonc2NC(C)=O)cc1	?	/	1.7%
CCCc1nc2ccc(NC(=O)c3ccco3)cc2c(=O)n1Cc1ccccc1Cl	-100.0*	/	-0.1%
Nc1nonc1-c1noc(CCCCCN2C(=O)c3ccccc3C2=O)n1	-7.8	-0.5%	5.9%
Cc1cc(C)nc(SCC(=O)N/N=C/c2cccn2-c2cccc(C(F)(F)F)c2)n1	-108.4*	-10.0%	-8.4%
CC(=O)Nc1ccccc1-c1nc2ccccc2nc1OCC(=O)c1ccc(Br)cc1	?	-16.3%	2.1%
NS(=O)(=O)c1ccc(CCN2C(=O)/C(=C\c3ccc(Cl)cc3)SC2=S)cc1	-83.7*	/	-3.2%
N#C/C(C(=O)NCc1ccccc1)=C1/SC(Cc2ccc(Cl)cc2)C(=O)N1c1ccccc1 (stereo unspecified)	-7.1	/	-0.7%
Cc1nc(NC(=O)c2ccccc2)sc1-c1csc(Nc2ccc(Cl)cc2)n1	?	22.9%	-3.1%
CNCc1ccccc1Sc1ccc(O)c(O)c1	4.9	/	-8.2%
Cc1ccc(S(=O)(=O)N2CCCC(C(=O)Nc3cccnc3)C2)cc1 (stereo unspecified)	-14.5	-1.2%	0.0%
COc1cc(OC)cc(C(=O)N[C@H](C(=O)OCC(=O)Nc2ccc(F)c(F)c2)C(C)C)c1	28.9	/	-2.4%
COC(=O)N1CCN(c2ccc(Cl)c(Cl)c2)CC1	-101.6*	6.0%	-12.0%
N.N.O=C(O)C1(C(=O)O)CCC1.[Pt]	/	-5.8%	-6.2%
COc1ccccc1CNc1nc(-c2ccccc2CN(C)C)nc2ccccc12	/	6.4%	2.2%
Cc1cc([N+](=O)[O-])nn1CC(=O)N1CCc2ccccc2C1	36.3	-0.2%	-2.9%
O=C(c1cc2ccccc2[nH]1)N1CCOCC1	-1.0	/	3.9%
COc1ccc(Cn2c(-c3ccc(C)cc3)c[n+]3ccccc23)cc1	-22.3	/	2.0%
O=CN1CCN(C2CC(=O)N(c3ccc(Br)cc3)C2=O)CC1 (stereo unspecified)	-86.4*	12.1%	-2.8%
COC(=O)CCCCCc1ccc(C(C)=O)s1	?	0.3%	-2.6%
COc1ccc(OC)c(NC(=O)CN2C(=O)c3ccccc3S2(=O)=O)c1	23.4	-0.4%	-4.5%
COc1ccccc1OCc1ccc(C(=O)NN)cc1	-0.7	3.1%	1.8%
SMILES	PNC assembly inh	15-hLO-2 inh	ALOX12 inhib
CC(C)(C)NCCOCCOc1ccccc1-c1ccccc1	-106.4*	/	0.2%
CCCCCCCCCCCCCC(=O)N[C@@H](C)[C@H](O)c1ccccc1	/	/	27.0%
CCn1c(CNC(=O)Cc2ccc(OC)cc2)nnc1SCC(=O)Nc1nccs1	-19.9	-0.1%	0.5%
Cc1ccc2nc(-c3ccc(O)cc3)c(Nc3ccc4c(c3)OCCO4)n2c1	-5.1	-9.7%	-4.1%
Cc1ccc(N(CC(=O)N2CC(=O)Nc3ccccc32)S(=O)(=O)c2ccc3c(c2)OCCO3)cc1	-100.0*	/	-5.1%
Cc1noc(C)c1C(=O)N1CCC[C@@]2(CCN(c3ccccc3)C2)C1	/	-2.5%	-17.6%
O=C(COc1ccccc1)N1CCN(c2ncnc3c2cnn3-c2ccccc2)CC1	-97.1*	8.5%	6.2%
COc1ccccc1OCc1ccc(C(=O)N/N=C/c2ccco2)cc1	-113.8*	/	-0.4%
CC(C)CCNC(=O)C12CN(Cc3ccccc3)CC1C(c1ccc([N+](=O)[O-])cc1)=NO2 (stereo unspecified)	?	12.5%	-4.3%
Cc1cc(Cl)ccc1N=c1ssnc1Cl	27.6	?	-23.2%
Clc1ccccc1CSc1nncn1NC/C=C/c1ccccc1	?	/	-5.2%
Cn1cccc1C(=O)N1CCC[C@@]2(CCN(c3ccccc3)C2)C1	/	-19.8%	-13.4%
COc1ccc(/C=C(\C#N)C(=O)NCc2cccs2)cc1OC	-14.6	/	-5.1%
OC(CNc1nc2ccccc2s1)c1ccccc1 (stereo unspecified)	-81.6*	2.2%	-1.1%
COc1ccc(-c2coc3cc4oc(=O)c5ccccc5c4cc23)cc1F	-81.3*	/	3.1%
CC(=O)O[C@]1(C)CC[C@]23CC1C(C)(C)C2CC[C@@H]3C (stereo partly specified)	/	20.2%	-2.0%
C/C=C/Cn1c(SCCCc2ccccc2)nc2c1c(=O)[nH]c(=O)n2C	-119.3*	/	-10.4%
Cc1ccc(SCCOCCN2CCc3ccccc3C2)cc1	-12.3	/	1.9%
CCN1CCN(Cc2ccc(OCc3ccccc3)cc2)CC1	34.7	32.4%	3.8%
COC(=O)C1=NN(C(=O)c2ccccc2)C(C)(O)C1 (stereo unspecified)	?	4.1%	5.5%
Cc1csc(NC(=O)C2CCN(S(=O)(=O)c3ccc4c(c3)oc(=O)n4C)CC2)n1	-6.3	0.4%	-27.4%
O=c1cc(-c2ccccc2)[nH]c2cc(Cl)ccc12	-118.9*	-3.0%[0.0915 µM]	-0.4%[0.00818 µM]
CN1C(=O)CC(C(=O)O)SC1=Nc1cc(Cl)cc(Cl)c1 (stereo unspecified)	-86.9*	/	0.0%
COc1ccc(/C=N/OCC(=O)N(Cc2ccc(OC)cc2)c2ccccc2C(=O)O)cc1	20.3	/	-3.0%
O=c1c2ccccc2nc(/C=C/c2ccc([N+](=O)[O-])cc2)n1CCCO	?	/	3.5%
SMILES	PNC assembly inh	15-hLO-2 inh	ALOX12 inhib
NC(=O)c1cc2ccccc2o/c1=N\NC(=O)c1ccco1	-119.3*	/	-2.3%
COc1ccc(OC)c(S(=O)(=O)N2CCC(C(=O)N3CCN(Cc4ccccc4)CC3)CC2)c1	-80.4*	-1.0%	-4.0%
COc1ccc2c(c1)sc1nc(-c3ccccc3)cn12	-96.2*	-6.6%	-3.7%
C=CCNC(=S)N1CCN(c2cccc(C(F)(F)F)c2)CC1	-113.4*	/	-1.4%
O=C(O)C1CCCCN1S(=O)(=O)c1ccccc1 (stereo unspecified)	-12.7	3.7%	0.0%
OCCNc1nc(C2CC2)nc2c1nnn2Cc1ccccc1Cl	?	-6.9%	0.6%
